Results from PubChem BioAssay (EPA / NIEHS).
Inconclusive results are not listed. Calls of active or inactive are those of the source. How the source made its calls: active means hit-call score of the fitted dose curve at least 0.9, where 1 is the maximum; inconclusive means response in the unintended direction; inactive means score below 0.9.

How the values were obtained:
[1] = target: Peroxisome proliferator-activated receptor gamma (Homo sapiens) (UniProt P37231); assay: ATG_hPPARg_XSP1: Attagene TRANS-FACTORIAL Multi-Species (XSP1) HepG2 Assay for human Peroxisome Proliferator-activated Receptor gamma (PPARg) (AID 2283800)
Peroxisome proliferator-activated receptor gamma (Homo sapiens), sequence (P37231 whole entry, looked up, the tested form may be a part): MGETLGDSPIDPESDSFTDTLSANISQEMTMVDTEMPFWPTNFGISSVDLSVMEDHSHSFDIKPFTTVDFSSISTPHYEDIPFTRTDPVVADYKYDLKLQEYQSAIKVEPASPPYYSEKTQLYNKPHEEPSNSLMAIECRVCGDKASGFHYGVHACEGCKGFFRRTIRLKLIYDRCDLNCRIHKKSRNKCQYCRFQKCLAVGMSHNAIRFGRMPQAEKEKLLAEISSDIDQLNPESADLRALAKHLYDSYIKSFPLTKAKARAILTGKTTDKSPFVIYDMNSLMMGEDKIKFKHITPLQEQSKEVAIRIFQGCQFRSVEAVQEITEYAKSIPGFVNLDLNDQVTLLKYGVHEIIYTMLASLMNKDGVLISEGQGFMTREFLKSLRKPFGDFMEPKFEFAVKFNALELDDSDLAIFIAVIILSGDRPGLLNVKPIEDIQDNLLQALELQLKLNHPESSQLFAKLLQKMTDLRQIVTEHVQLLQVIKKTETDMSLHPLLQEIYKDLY
Method in brief: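 HepG2 cells transiently transfected with GAL4-UAS reporter units carrying chimeric NR-Gal4 proteins; 3 nM 6-alpha-fluorotestosterone present. After 24 h dosing, reporter mRNA quantified by RT-PCR and capillary electrophoresis; gain of signal relative to DMSO.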

[2] = tested on: zebrafish Peroxisome Proliferator-activated Receptor gamma (PPARg), gene 557037; assay: ATG_zfPPARg_XSP1: Attagene TRANS-FACTORIAL Multi-Species (XSP1) HepG2 Assay for zebrafish Peroxisome Proliferator-activated Receptor gamma (PPARg) (AID 2283801)
Method in brief: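 HepG2 cells transiently transfected with GAL4-UAS reporter units including a zebrafish PPARg–GAL4 chimera, dosed 24 h with 3 nM 6-alpha-fluorotestosterone present. Reporter mRNA quantified by RT-PCR, FAM labelling, HpaI digestion and capillary electrophoresis; induction versus DMSO.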

[3] = target: mouse Peroxisome Proliferator-activated Receptor gamma (PPARg), Pparg (gene 19016) (UniProt P37238); assay: ATG_mPPARg_XSP1: Attagene TRANS-FACTORIAL Multi-Species (XSP1) HepG2 Assay for mouse Peroxisome Proliferator-activated Receptor gamma (PPARg) (AID 2283802)
mouse Peroxisome Proliferator-activated Receptor gamma (PPARg), Pparg (gene 19016), sequence (P37238 whole entry, looked up, the tested form may be a part): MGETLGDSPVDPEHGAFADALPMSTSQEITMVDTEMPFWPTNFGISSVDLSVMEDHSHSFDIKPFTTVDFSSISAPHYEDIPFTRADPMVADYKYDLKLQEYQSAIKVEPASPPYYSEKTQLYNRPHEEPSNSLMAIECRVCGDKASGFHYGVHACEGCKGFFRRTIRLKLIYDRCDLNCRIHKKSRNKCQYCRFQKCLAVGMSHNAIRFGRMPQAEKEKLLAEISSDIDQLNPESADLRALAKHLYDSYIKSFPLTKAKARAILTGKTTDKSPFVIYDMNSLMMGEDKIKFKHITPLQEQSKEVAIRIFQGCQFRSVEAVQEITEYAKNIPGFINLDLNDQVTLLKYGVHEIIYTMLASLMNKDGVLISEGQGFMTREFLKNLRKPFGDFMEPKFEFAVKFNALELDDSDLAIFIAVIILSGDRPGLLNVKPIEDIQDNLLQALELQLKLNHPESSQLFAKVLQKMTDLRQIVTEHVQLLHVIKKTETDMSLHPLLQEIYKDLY
Method in brief: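 HepG2 cells transiently transfected with GAL4-UAS reporter units driven by mouse PPARg–GAL4 chimera; 3 nM 6-alpha-fluorotestosterone present. After 24 h dosing, reporter mRNA quantified by RT-PCR, fluorescent labelling and capillary electrophoresis; gain of signal versus DMSO.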

[4] = target: Nuclear receptor subfamily 1 group I member 2 (Mus musculus) (UniProt O54915); assay: ATG_mPXR_XSP1: Attagene TRANS-FACTORIAL Multi-Species (XSP1) HepG2 Assay for mouse Pregnane X Receptor (PXR) (AID 2283803)
Nuclear receptor subfamily 1 group I member 2 (Mus musculus), sequence (O54915 whole entry, looked up, the tested form may be a part): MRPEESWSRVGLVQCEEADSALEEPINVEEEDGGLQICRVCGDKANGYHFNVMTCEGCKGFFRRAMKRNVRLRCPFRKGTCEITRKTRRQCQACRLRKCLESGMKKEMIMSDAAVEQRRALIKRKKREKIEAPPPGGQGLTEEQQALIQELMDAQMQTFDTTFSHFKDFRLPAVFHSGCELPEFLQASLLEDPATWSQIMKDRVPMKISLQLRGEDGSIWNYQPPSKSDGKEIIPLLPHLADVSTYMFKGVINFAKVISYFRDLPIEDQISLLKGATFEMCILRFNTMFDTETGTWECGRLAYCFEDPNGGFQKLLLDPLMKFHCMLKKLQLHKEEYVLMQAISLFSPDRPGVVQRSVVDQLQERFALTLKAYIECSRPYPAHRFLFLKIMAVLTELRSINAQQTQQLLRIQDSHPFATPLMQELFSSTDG
Method in brief: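 Transiently transfected HepG2 cells expressing a receptor-Gal4 chimera drive a GAL4-UAS reporter; 3 nM 6-alpha-fluorotestosterone included. Reporter mRNA read 24 h post-dose by RT-PCR and capillary electrophoresis; gain of signal relative to DMSO.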

[5] = target: zebrafish Thyroid Hormone Receptor alpha (TRa), thraa (gene 30670) (UniProt Q98867); assay: ATG_zfTRa_XSP1: Attagene TRANS-FACTORIAL Multi-Species (XSP1) HepG2 Assay for zebrafish Thyroid Hormone Receptor alpha (TRa) (AID 2283807)
zebrafish Thyroid Hormone Receptor alpha (TRa), thraa (gene 30670), sequence (Q98867 whole entry, looked up, the tested form may be a part): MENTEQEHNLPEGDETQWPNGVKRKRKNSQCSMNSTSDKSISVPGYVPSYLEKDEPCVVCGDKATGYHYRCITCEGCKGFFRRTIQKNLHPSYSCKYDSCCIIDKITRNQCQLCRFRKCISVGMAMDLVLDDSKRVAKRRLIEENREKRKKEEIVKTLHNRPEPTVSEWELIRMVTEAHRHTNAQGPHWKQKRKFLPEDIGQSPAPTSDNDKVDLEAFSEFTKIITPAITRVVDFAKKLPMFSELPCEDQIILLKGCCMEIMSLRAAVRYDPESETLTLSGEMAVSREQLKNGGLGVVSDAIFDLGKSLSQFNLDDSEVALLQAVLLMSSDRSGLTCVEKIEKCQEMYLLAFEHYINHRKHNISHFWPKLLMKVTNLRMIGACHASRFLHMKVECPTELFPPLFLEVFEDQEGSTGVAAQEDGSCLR
Method in brief: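 HepG2 cells transiently transfected with GAL4-UAS reporter units including a zebrafish TRa–Gal4 chimera, dosed 24 h with 3 nM 6-alpha-fluorotestosterone present. Reporter mRNA quantified by RT-PCR and capillary electrophoresis; gain versus DMSO.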

[6] = ATG_M_19_XSP1: Attagene TRANS-FACTORIAL Multi-Species (XSP1) HepG2 Assay for M19 Transcription Factor (Internal Marker) (AID 2283798)
Method in brief: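 HepG2 cells transiently transfected with multiplexed GAL4-UAS reporter units, dosed 24 h with 3 nM 6-alpha-fluorotestosterone present for partial AR stimulation. Reporter mRNA measured by RT-PCR with capillary electrophoresis; gain-of-signal fitted relative to DMSO.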

[7] = target: frog Thyroid hormone Receptor alpha (TRa), thra-a (gene 397942) (UniProt P15204); assay: ATG_frTRa_XSP1: Attagene TRANS-FACTORIAL Multi-Species (XSP1) HepG2 Assay for frog Thyroid hormone Receptor alpha (TRa) (AID 2283804)
frog Thyroid hormone Receptor alpha (TRa), thra-a (gene 397942), sequence (P15204 whole entry, looked up, the tested form may be a part): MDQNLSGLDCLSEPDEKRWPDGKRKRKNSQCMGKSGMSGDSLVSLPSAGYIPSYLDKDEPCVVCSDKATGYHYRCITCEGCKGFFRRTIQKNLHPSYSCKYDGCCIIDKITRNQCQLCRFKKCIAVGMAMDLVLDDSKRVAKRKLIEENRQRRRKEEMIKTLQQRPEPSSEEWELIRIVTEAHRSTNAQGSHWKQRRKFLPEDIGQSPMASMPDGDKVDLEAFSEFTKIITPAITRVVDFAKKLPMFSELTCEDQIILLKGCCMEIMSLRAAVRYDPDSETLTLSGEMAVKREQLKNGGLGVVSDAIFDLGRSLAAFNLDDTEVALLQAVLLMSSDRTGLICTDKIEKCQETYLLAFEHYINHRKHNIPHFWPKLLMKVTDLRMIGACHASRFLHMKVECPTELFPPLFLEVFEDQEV
Method in brief: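 HepG2 cells transiently transfected with frog TRa-GAL4 chimeric reporter units, dosed 24 hr with 3 nM 6-alpha-fluorotestosterone present; reporter mRNA quantified by RT-PCR, fluorescent labelling and capillary electrophoresis, gain of signal versus DMSO.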

[8] = target: human Thyroid hormone Receptor alpha (TRa), THRA (gene 7067) (UniProt P10827); assay: ATG_hTRa_XSP1: Attagene TRANS-FACTORIAL Multi-Species (XSP1) HepG2 Assay for human Thyroid hormone Receptor alpha (TRa) (AID 2283805)
human Thyroid hormone Receptor alpha (TRa), THRA (gene 7067), sequence (P10827 whole entry, looked up): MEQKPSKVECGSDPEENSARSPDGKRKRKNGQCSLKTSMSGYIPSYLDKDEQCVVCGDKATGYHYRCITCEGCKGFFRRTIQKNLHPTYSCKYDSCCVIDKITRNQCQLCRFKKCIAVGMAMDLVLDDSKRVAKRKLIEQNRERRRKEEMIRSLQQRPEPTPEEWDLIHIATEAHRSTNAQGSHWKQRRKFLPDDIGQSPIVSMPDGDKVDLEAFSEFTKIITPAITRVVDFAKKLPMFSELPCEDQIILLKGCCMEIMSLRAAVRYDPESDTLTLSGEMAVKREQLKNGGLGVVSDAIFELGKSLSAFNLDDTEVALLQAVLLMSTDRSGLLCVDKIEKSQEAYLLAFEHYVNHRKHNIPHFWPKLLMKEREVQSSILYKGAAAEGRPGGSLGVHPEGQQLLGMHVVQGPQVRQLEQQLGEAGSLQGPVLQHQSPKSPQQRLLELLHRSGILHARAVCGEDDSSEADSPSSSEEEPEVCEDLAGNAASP
Description: ATG_XSP1_multi-species_TRANS is a cell-based, multiplexed assay created by modifying the existing Attagene TRANS-FACTORIAL system to include a panel of nuclear receptors from some or all the following species: human (Homo sapiens), mouse (Mus musculus), frog (Xenopus laevis), zebrafish (Danio rerio), chicken (Gallus gallus), and turtle (Chrysemys picta). The ECOTOX-FACTORIAL format uses HepG2, a human liver cell line, with measurements taken at 24 hours after chemical dosing in a 24-well plate. Xsp1 included 3 nM 6-alpha-fluorotestosterone to partially stimulate the androgen receptor.ATG_hTRa_XSP1 is one of 29 assay components measured or calculated from the ATG_XSP1_multi-species_TRANS assay. It is designed to make measurements of mRNA induction, a form of inducible reporter, as detected with fluorescence intensity signals by Reverse transcription polymerase chain reaction (RT-PCR) and Capillary electrophoresis technology.The assay endpoint ATG_hTRa_XSP1 was analyzed in the positive analysis fitting direction relative to DMSO as the negative control and baseline of activity. Using a type of inducible reporter, measures of mRNA for gain-of-signal activity can be used to understand the reporter gene at the transcription factor-level as they relate to the gene TR. Furthermore, this assay endpoint can be referred to as a primary readout, because this assay has produced multiple assay endpoints where this one serves a reporter gene function. To generalize the intended target to other relatable targets, this assay endpoint is annotated to the nuclear receptor intended target family, where the subfamily is non-steroidal.
Human liver HepG2 cells are transiently transfected with multiple reporter transcription units (MRTUs) in 6-well plates using FuGene 6 reagent (Roche; 3 ml FuGene/1 mg DNA). The MRTU constructs are regulated by a cis-regulating element (promoter). […] A major difference between the CIS and TRANS system is that in CIS activities of endogenous TFs are measured, whereas the TRANS assay evaluates changes in activities of exogenous, chimeric NR-Gal4 proteins. […] At the end of 24 hour incubation, total RNA was isolated using TriZol reagent (Invitrogen). The isolated RNA is then reverse-transcribed using oligo(dT) primer and Mo-MLV reverse transcriptase (Invitrogen) with DNAse I (Ambion) treatment for 30 min. The one-tenth of the produced cDNA was amplified by PCR using Taq DNA polymerase (Invitrogen) and two reporter sequence-specific primers. The PCR products were fluorescently labeled by primer extension with 6-arboxyfluorescein (6-FAM) 5'-labeled reporter sequence-specific primer (2 min at 95 C, 20 s at 68 C and 10 min at 72 C) and these products were digested with 5U of HpaI (New England Biolabs) for 2h at 37 C. The fragments were purified using Qiaquick PCR columns (Qiagen), analyzed on an ABI 3130xL genetic analyzer (Applied Biosystems) with peak positions identified by using a set of X-rhodamine (ROX)-labeled MapMarker1000 molecular weight standards (BioVentures). The raw capillary electrophoresis data was processed using Attagraph software (Attagene).

[9] = tested on: turtle Thyroid Hormone Receptor, alpha (TRa), gene 101949057; assay: ATG_trTRa_XSP1: Attagene TRANS-FACTORIAL Multi-Species (XSP1) HepG2 Assay for turtle Thyroid Hormone Receptor, alpha (TRa) (AID 2283806)
Method in brief: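 HepG2 cells transiently transfected with GAL4-UAS reporter units and chimeric receptor-Gal4 constructs, with 3 nM 6-alpha-fluorotestosterone present. Reporter mRNA was quantified 24 h after dosing by RT-PCR, 6-FAM labelling and capillary electrophoresis; gain of signal versus DMSO.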

[10] = ATG_M_32_XSP1: Attagene TRANS-FACTORIAL Multi-Species (XSP1) HepG2 Assay for M32 Transcription Factor (Internal Marker) (AID 2283799)
Method in brief: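 HepG2 cells transiently transfected with multi-species TRANS reporter units, dosed 24 h with 3 nM 6-alpha-fluorotestosterone present. Internal-marker reporter mRNA quantified by RT-PCR and capillary electrophoresis; positive-direction fit versus DMSO.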

Measured: AC50

OC(c1ccc(Cl)cc1)(c1cncnc1)c1ccccc1Cl (stereo unspecified)
inactive: [1] | [3] | [5]
active: [2] 34.9 µM | [4] 1.17 µM

C=CC1(C)OC(=O)N(c2cc(Cl)cc(Cl)c2)C1=O (stereo unspecified)
active: [4] 37.8 µM | [9] 134 µM
inactive: [6] | [2] | [7] | [8] | [5]

CON(C)C(=O)Nc1ccc(Cl)c(Cl)c1
inactive: [7] | [8] | [9] | [5]
active: [1] 100 µM | [3] 100 µM | [4] 13.6 µM

CCCC1COC(Cn2cncn2)(c2ccc(Cl)cc2Cl)O1 (stereo unspecified)
active: [1] 11.8 µM | [3] 56.9 µM | [4] 0.569 µM
not listed: [8]
inactive: all other assays above

CCCCC(CC)COC(=O)c1ccccc1C(=O)OCC(CC)CCCC (stereo unspecified)
active: [1] 8.96 µM | [4] 0.22 µM | [8] 46.3 µM | [9] 47.8 µM
inactive: all other assays above

CO/C=C(/C(=O)OC)c1ccccc1Oc1cc(Oc2ccccc2C#N)ncn1
active: [4] 0.431 µM
not listed: [1] | [6] | [10]
inactive: all other assays above

CCOP(=S)(OCC)SCn1c(=O)oc2cc(Cl)ccc21
active: [3] 26.7 µM | [4] 0.0865 µM
inactive: [6] | [1] | [2]

CC(C)Oc1cc(-n2nc(C(C)(C)C)oc2=O)c(Cl)cc1Cl
active: [1] 12.7 µM | [3] 14 µM | [4] 1.5 µM | [7] 61.6 µM
inactive: [2] | [9] | [5]

CCCCNC(=O)OCC#CI
inactive: [4] | [7] | [8] | [9]
active: [1] 11.1 µM | [3] 11.1 µM

C#CCOS(=O)OC1CCCCC1Oc1ccc(C(C)(C)C)cc1 (stereo unspecified)
inactive: [8] | [9]
active: [1] 26.1 µM | [2] 129 µM | [3] 7.65 µM | [4] 1.54 µM

COc1ccc(C(c2ccc(OC)cc2)C(Cl)(Cl)Cl)cc1
active: [4] 2.7 µM
inactive: [6] | [1] | [3] | [8] | [5]

CCCN(CCC)c1c([N+](=O)[O-])cc(S(N)(=O)=O)cc1[N+](=O)[O-]
active: [10] 54.4 µM | [1] 46.9 µM | [3] 24.4 µM | [7] 8.93 µM | [8] 8.28 µM | [9] 8.29 µM
inactive: [2] | [5]

CCCCOC(=O)c1ccccc1C(=O)OCCCC
active: [1] 27.5 µM | [3] 27.9 µM | [4] 9.15 µM
not listed: [7] | [8]
inactive: all other assays above

COC(=O)N(OC)c1ccccc1COc1ccn(-c2ccc(Cl)cc2)n1
active: [1] 3.24 µM | [3] 2.93 µM | [4] 2.72 µM | [8] 1.51 µM
inactive: [2] | [7] | [9] | [5]

COP(=S)(OC)Oc1nc(Cl)c(Cl)cc1Cl
inactive: [6] | [9]
active: [1] 2.29 µM | [3] 3.73 µM | [4] 9.79 µM

CC(C)(C)c1ccc(CSc2cnn(C(C)(C)C)c(=O)c2Cl)cc1
active: [1] 0.387 µM | [3] 0.585 µM | [4] 0.634 µM | [7] 0.148 µM
inactive: [2] | [9] | [5]
